PI5P4K alpha inh: qHTS for Inhibitors of phosphatidylinositol 5-phosphate 4-kinase (PI5P4K). Phosphatidylinositol 5-phosphate 4-kinase type-2 alpha (Homo sapiens), P48426. PI5P4Kalpha enzyme, ADP-Glo luminescence, 60 min; stronger effect = lower value. max response, %. 1.2% of 330,000 active; active = max response of -50% or lower; inconclusive = between -30% and -50%; inactive = -30% or higher; note: value at the top dose of about 77 µM; % is set by controls: 0 for no effect and ±100 for the full control effect
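Reactions run in 0.038 M HEPES pH 7.4, 0.28 mM EGTA, 0.1% CHAPS and 5% DMSO, with PI5P4Kalpha, substrate, compound and 5 microM ATP final, one hour at room temperature. Readout is ADP-Glo luminescence.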
GCN5L2 inh: qHTS Assay for Inhibitors of GCN5L2; GCN5L2 HAT assay, ThioGlo1 CoA-SH fluorescence; Potency, µM (doses to about 58.9 µM), inactives show at the highest dose activity change, negative = inhibition, actives largely listed as inhibitors; Histone acetyltransferase KAT2A (Homo sapiens), Q92830; 0.21% of 390,000 active; AID 504327, 2011; note: potency is the fitted concentration of half-maximal effect; % is set by controls: 0 for no effect and ±100 for the full control effect
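Compounds, pin-transferred from DMSO stocks, meet 20nM GCN5L2 for 15 min before the reaction begins with H3(1-25) peptide (75uM) and acetyl-CoA (70uM). Thiol-reactive ThioGlo1 reports CoA release over 20 min at room temperature.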
HP1b chromo inh: HTS for Inhibitors of HP1-beta Chromodomain Interactions with Methylated Histone Tails | Chromobox protein homolog 1 (Homo sapiens), P83916 | AlphaScreen HP1-beta / biotin-H3K9me3 peptide binding | Potency, µM (series often up to 114 µM), without a hit: at the highest dose activity change, negative = inhibition, actives largely listed as inhibitors | 0.56% of 390,000 active | AID 540317, 2011; note: potency is the fitted concentration of half-maximal effect; nearly all actives have a fitted effect of over 70% in size
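Compound inhibition of the preformed complex between 50 nM HP1-beta and 50 nM biotinylated H3K9me3 peptide was read by AlphaScreen. Buffer was PBS pH 7.4 with 0.01% Tween-20. Incubations ran 30 min at room temperature, with 10 ug/mL donor/acceptor beads.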
JMJD2A Tudor: qHTS Assay for Inhibitors of JMJD2A-Tudor Domain; Lysine-specific demethylase 4A (Homo sapiens), O75164; AlphaScreen JMJD2A-Tudor / H3K4me3 peptide binding; Potency, µM (titrated, usually from 114 µM), for the others: at the highest dose activity change, negative = inhibition, actives largely listed as inhibitors; 4.4% of 390,000 active; AID 504339, 2011; note: potency is the fitted concentration of half-maximal effect; % is set by controls: 0 for no effect and ±100 for the full control effect; nearly all actives have a fitted effect of over 50% in size
PLK1 PBD block: qHTS for Inhibitors of PLK1-PDB (polo-like kinase 1 - polo-box domain): Primary Screen. 2.8% of 360,000 active. AID 720504, 2013. Potency, µM, inactives show max response, negative = inhibition, hits mostly inhibitors. Plk1 PBD binding of FITC phosphopeptide, fluorescence polarization. Serine/threonine-protein kinase PLK1 (Homo sapiens), P53350; note: potency is the fitted concentration of half-maximal effect; series mostly up to about 57 µM; % is set by controls: 0 for no effect and ±100 for the full control effect; nearly all actives have a fitted effect of over 65% in size
BAZ2B inh: qHTS Assay for Inhibitors of BAZ2B; AlphaScreen BAZ2B-H3K14Ac peptide displacement; Potency, µM (titrated, usually from 114 µM), for the others: at the highest dose activity change, negative = inhibition, usual class: inhibitors; 4.4% of 360,000 active; note: potency is the fitted concentration of half-maximal effect; % is set by controls: 0 for no effect and ±100 for the full control effect; nearly all actives have a fitted effect of over 60% in size
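Inhibition is scored as reduced AlphaScreen emission. The BAZ2B/b-H3(5-23)K14Ac complex (50 nM each) in PBS pH 7.4, 0.01% Tween-20 meets compound (up to 110 uM) for 30 min at RT before bead addition.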
TbPYK inh: qHTS of Trypanosoma Brucei Inhibitors: Confirmatory Assay for Cherry-picked Compounds; 67% of 890 active; recombinant TbPYK, Kinase-Glo ATP luminescence; Potency, µM (doses to about 76.9 µM), for inactives: at the top dose activity change, negative = inhibition, hits mostly inhibitors; AID 720569, 2013; shares compounds with PLK1 PBD block; note: potency is the fitted concentration of half-maximal effect; % is set by controls: 0 for no effect and ±100 for the full control effect; nearly all actives have a fitted effect of over 70% in size
TbPYK orthogonal: qHTS of Trypanosoma Brucei Inhibitors: Orthogonal Assay for Cherry-picked Compounds | shares compounds with PLK1 PBD block | recombinant TbPYK, ADP-Glo luminescence, 60 min | Potency, µM (highest dose often 76.9 µM), without a hit: top-dose activity change, negative = inhibition, actives largely listed as inhibitors | 62% of 890 active | AID 720584, 2013; note: potency is the fitted concentration of half-maximal effect; % is set by controls: 0 for no effect and ±100 for the full control effect; nearly all actives have a fitted effect of over 75% in size
* hit, by the source's call; ? = inconclusive; nt = no result given; [ ] = dose if it differs, or a comment. Hits are enriched below; roughly 7% of the tested compounds scored in any of these assays. Unless noted, calls come from the whole dose curve; as a rule, active = well fitted curve in the direction sought with a large enough effect; inconclusive = small, poorly fitted or top-dose-only effect, or another doubt; inactive = no such curve, though single readings can be large; an effect the other way counts as inactive or inconclusive.

SMILES	PI5P4K alpha inh	GCN5L2 inh	HP1b chromo inh	JMJD2A Tudor	PLK1 PBD block	BAZ2B inh	TbPYK inh	TbPYK orthogonal
CC(C)[C@H](NC(=O)[C@H](CCC(=O)O)NC(=O)[C@H](Cc1ccccc1)NC(=O)[C@H](C)NC(=O)[C@@H](N)Cc1ccc(O)cc1)C(=O)N[C@H](C(=O)NCC(N)=O)C(C)C	nt	5%	nt	nt	nt	nt	nt	nt
COc1ccc(N2C(=O)CS(=O)C(c3ccccc3)C2=O)cc1 (stereo unspecified)	-20	11%	13µM*	8.9µM*	2.4µM*	?	13µM*	25µM*
COc1ccc(CN2C(=O)NC(=O)/C(=C/c3ccc([N+](=O)[O-])s3)C2=O)cc1	-75*	?	28µM*	22µM*	1.9µM*	25µM*	18µM*	32µM*
CC(C)CC[C@@H](O)[C@](C)(O)C1CC[C@@]2(O)C3=CC(=O)[C@@H]4C[C@@H](O)[C@@H](O)C[C@]4(C)C3CC[C@]12C (stereo partly specified)	-6	-2%	44%	-6%	-5%	nt	nt	nt
CCCN(CCC)c1c([N+](=O)[O-])cc(C(F)(F)F)cc1[N+](=O)[O-]	nt	-5%	nt	nt	nt	nt	nt	nt
COc1ccc(OCC(=O)N2CCN(Cc3ccc4c(c3)OCO4)CC2)cc1	7	0%	13%	-6%	-17%	-9%	nt	nt
COc1cccc(N2C(=O)NC(=O)/C(=C/c3ccc([N+](=O)[O-])s3)C2=O)c1	?	-5%	35µM*	22µM*	3µM*	35µM*	13µM*	18µM*
Cc1nn(Cc2ccccc2)c(C)c1C=C1C(=O)NC(=O)NC1=O	-28	-6%	25%	-8%	9.5µM*	3%	18µM*	32µM*
CN(C[C@H](Cc1ccccc1)N(C[C@H](Cc1ccccc1)N(CC1(c2ccccc2)CC1)N=O)N=O)N=O	-3	3%	16%	-27%	-14%	?	nt	nt
Cc1c(C(=O)c2ccc3ccccc3c2)c2cccc3c2n1[C@H](CN1CCOCC1)CO3	nt	-25%	nt	nt	nt	nt	nt	nt
CCOC(=O)[C@]12Cc3cc(OC)ccc3[C@H]1N(Cc1ccccc1)C(=O)c1cc(F)c(F)cc12	11	nt	25%	-20%	-12%	nt	nt	nt
COc1ccccc1N1C(=O)NC(=O)/C(=C/c2ccc([N+](=O)[O-])s2)C1=O	-63*	-14%	?	56µM*	3.4µM*	35µM*	?	?
O=C(O)c1ccccc1O	-1	?	37%	-4%	3%	10%	nt	nt
CC(=O)CC(c1ccccc1)c1c(O)c2ccc(O)cc2oc1=O (stereo unspecified)	nt	-26%	nt	nt	nt	nt	nt	nt
O=[N+]([O-])c1cccc(O)c1	2	-6%	9%	-10%	-8%	-2%	nt	nt
CN(C)C1CSSSC1	nt	-34%	nt	nt	nt	nt	nt	nt
Cc1ccc(/C=C2\C(=O)NC(=S)N(c3ccc(F)cc3)C2=O)o1	-59*	?	-17%	50µM*	3.8µM*	56µM*	16µM*	20µM*
CN(C)c1ccc(/C=C/C=C/c2sc3ccccc3[n+]2C)cc1	-13	-1%	?	?	6%	?	nt	nt
COc1cc(C(=O)Nc2ccc(Br)cc2C(=O)c2ccccc2Cl)cc(OC)c1OC	24	4%	11%	-20%	-12%	2%	nt	nt
Cn1cccc1/C=C1/C(=O)NC(=O)N(C(C)(C)C)C1=O	0	1%	12%	-25%	-10%	-13%	nt	nt
CC(C)Oc1ccc(CNC(=O)Oc2ccccc2)cc1	-6	?	24%	-13%	?	-4%	nt	nt
Cc1cccc(N2C(=O)NC(=O)/C(=C/c3ccc(-c4ccc(C(=O)O)c(Cl)c4)o3)C2=O)c1	nt	-15%	nt	nt	nt	-14%	nt	nt
CCOC(=O)[C@]12Cc3ccccc3[C@H]1N(Cc1ccccc1)C(=O)c1ccccc12	4	nt	68%	-15%	3%	nt	nt	nt
O=C(O)CCn1cc(C=C2C(=O)NC(=S)NC2=O)c(-c2cc3ccccc3oc2=O)n1	-71*	1%	-13%	89µM*	11µM*	50µM*	5.6µM*	10µM*
COc1ccc(N2C(=O)NC(=O)/C(=C\c3ccc([N+](=O)[O-])s3)C2=O)cc1	-63*	-20%	22µM*	22µM*	2.7µM*	32µM*	7.9µM*	16µM*
SMILES	PI5P4K alpha inh	GCN5L2 inh	HP1b chromo inh	JMJD2A Tudor	PLK1 PBD block	BAZ2B inh	TbPYK inh	TbPYK orthogonal
CC[n+]1c(/C=C/C=C/c2ccc(N(C)C)cc2)sc2ccccc21	?	-3%	?	50µM*	0%	35µM*	32µM*	10%
O=C1NC(=O)N(c2cccc(Cl)c2)C(=O)/C1=C\c1ccc(Sc2nc3ccccc3[nH]2)o1	-74*	?	?	35µM*	2.7µM*	35µM*	16µM*	16µM*
COc1cc(C=C2C(=O)NC(=O)NC2=O)ccc1OCc1ccc([N+](=O)[O-])cc1	?	-10%	21%	35µM*	6.7µM*	nt	13µM*	28µM*
O=C(O)CCn1cc(C=C2C(=O)NC(=S)NC2=O)c(-c2ccccc2)n1	-91*	-4%	-17%	13µM*	2.7µM*	79µM*	1.6µM*	4.5µM*
O=C1NC(=O)N(c2ccc(F)cc2)C(=O)/C1=C/c1ccc(N2CCOCC2)cc1	-20	-6%	30%	-2%	12µM*	1%	?	?
COc1ccccc1NS(=O)(=O)c1cc(NC(=O)c2ccc(Cl)nc2)ccc1N1CCCC1	?	-29%	?	56µM*	4.7µM*	nt	4.5µM*	6.3µM*
COc1ccc(N2C(=O)/C(=C/c3cccs3)C(=O)NC2=S)cc1	-96*	-11%	-17%	35µM*	2.1µM*	-38%	16µM*	25µM*
COc1ccc(C(C)(C)C)cc1NC(=O)CCCn1c(=O)oc2ccccc21	12	35%	0%	-16%	-7%	11%	nt	nt

Screening results deposited in PubChem by National Center for Advancing Translational Sciences (NCATS).
